Measured values taken from PubChem BioAssay AID662 (National Center for Advancing Translational Sciences (NCATS), 2007).
About 1,800 (2.5%) of roughly 71,000 compounds were called active. About 26% were inconclusive and are not listed. Calls come from the whole dose curve; as a rule, active = well fitted activation curve with a large enough effect in the signal ratio, with a control signal flat (not every such curve was filed as active); inconclusive = small, poorly fitted or top-dose-only effect, or effect the other way, or a change in a side signal; inactive = flat fitted curve, though single readings scatter; the % refers to the signal ratio. The list comes from a sample in which actives are over-represented; it also holds similar structures and randomly drawn compounds.

assay: Cell signaling CRE-BLA (Fsk stim); conditions: CHO CRE-bla reporter (cAMP response element driving beta-lactamase), forskolin EC10, beta-lactamase ratio; series mostly up to 38.2 µM; for Activity change, negative = inhibition: % of control where 0% means no effect
Outline: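 Beta-lactamase reporter under a cAMP responsive element in CHO cells; compounds tested in titration series against EC10 NKH 477, 3 h at 37 °C. Read-out: CCF4 FRET ratio 460nm/530nm (excitation 405nm) giving %Activity, fitted to AC50.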
Potency is the fitted concentration of half-maximal effect.

Activity change, negative = inhibition, inactive:
O=C(O)c1c(Br)c(Br)c(Br)c(Br)c1C1c2ccc(O)cc2Oc2cc(O)ccc21 4.42% [at 7.6 µM], O=C(NCc1ccc(Cl)c(Cl)c1)c1cccnc1 -25.4% [at 7.6 µM], O=C1C(C=NCC2CCCO2)=C(O)c2ccccc21 (stereo not given) 12.5% [at 7.6 µM], CCOc1ccccc1N(CC(=O)Nc1ccccc1C(=O)OC)S(C)(=O)=O 12.2% [at 7.6 µM]

Potency, active:
CC(=O)c1ccc(Oc2cc(C)nc(-n3nc(C)cc3C)n2)cc1 7.94 µM, CCc1nc(Nc2ccc3nccnc3c2)c2oc3ccccc3c2n1 0.794 µM, COc1ccc(-c2nc3cnc(Oc4ccccc4)nc3n(Cc3cccs3)c2=O)cc1 3.98 µM, CCCc1nc2ccccc2c(C(=O)OCc2nnc(-c3cc(OC)c(OC)c(OC)c3)o2)c1CC 0.501 µM, C=CCn1c2ccccc2c2nnc(SC(CC)C(=O)Nc3nc(C)c(C(=O)OCC)s3)nc21 (stereo not given) 1.26 µM, CCCOc1ccccc1C1CC(=O)Nc2cc3c(cc21)OCO3 (stereo not given) 10 µM, Cn1c(=O)[nH]c(=O)c2c1nc(Br)n2CCCCSc1nc2ccccc2o1 2.51 µM, COC(=O)c1ccc(Oc2nc(Nc3ccc(F)cc3)nc(N3CCCC3)n2)cc1 3.16 µM, CCOC(=O)C1CCN(c2ncnc3c2oc2ccc(Br)cc23)CC1 2.51 µM, CCOC(=O)/C=c1\s/c(=C\c2ccccc2OC)c(=O)n1CC(=O)N1CCOCC1 2.51 µM, COC(=O)c1c(NC(=O)CSc2nncs2)sc2c1CCCCC2 6.31 µM, O=C(Nc1ccccc1N1CCCCC1)c1ccc2nccnc2c1 10 µM, CCN1C(=O)c2cccc3c(N)ccc1c23 10 µM, COc1ccccc1CCn1c(=O)c(-c2cn(C)c3ccccc23)nc2cncnc21 0.398 µM, COc1ccc(-c2nn3c(-c4ccccc4)nnc3s2)cc1OC 3.16 µM

Potency, inactive:
O=C(Nc1cccc(F)c1)c1ccc(S(=O)(=O)N2CCCC2)cc1, O=C(Cl)c1ccccc1[N+](=O)[O-], COc1ccccc1C(=O)n1nc(-c2ccccc2)nc1N, COc1ccccc1NC(=O)CSc1nnc(-c2ccoc2C)n1CCc1ccccc1, C/C=C/C=C/C(=O)O, Cn1cc(S(=O)(=O)N2CCC(Cc3ccccc3)CC2)c(=O)n(C)c1=O, COc1ccccc1CNc1ncncc1-c1cccc(NS(C)(=O)=O)c1, COC(=O)CCCCCN1C(=O)NC(c2ccc(-c3ccccc3)cc2)C(C(=O)OCc2ccccc2)=C1C (stereo not given), N#Cc1cc2[nH]c(=O)c(=O)[nH]c2cc1[N+](=O)[O-], COc1cccc2c(=O)n(CC(=O)N3CCCCCC3)ccc12, CCOC(=O)C1CCc2nc3ccccc3c(=O)n21 (stereo not given), COC(=O)C1(C)C=CC2(CCCCC2)N1C(C)=O (stereo not given), O=C(Nc1ccccc1N1CCN(C(=O)c2ccccc2)CC1)c1ccc2c(c1)OCO2, COc1ccccc1N1CCN(C[C@@H]2CN3C(=O)N(C)c4ccccc4C3=N2)CC1, COc1ccc(-n2c(C)nc3c(cnn3-c3ccccc3)c2=O)cc1, O=C(CCN1C(=O)c2ccccc2C1=O)Nc1ccncc1, CCc1nc(N2CCN(c3nc(C)cc(C)n3)CC2)c2oc3ccccc3c2n1, O=C(NC1CCN(Cc2ccccc2)CC1)c1ccccc1F, CCCCN(C)C(=O)c1ccc2c(c1)N(CC)C(=O)c1ccccc1S2(=O)=O, CCOc1ccc2nc(N3CCCN(C(=O)Nc4ccccc4C)CC3)c(C#N)cc2c1, Cc1c(C)c2c(c(C)c1O)CC[C@@](C)(CN1CCN(c3cc(N4CCCC4)nc(N4CCCC4)n3)CC1)O2, CCOC(=O)c1sc(=S)n(-c2cccc(OC)c2)c1N, C/C(=C\C(=O)c1ccc(Br)cc1)N1CCCCC1, CCOc1cccc(-c2nnc3sc(COc4ccc(OC)cc4)nn23)c1, COc1cc(-c2nc(-c3ccncc3)no2)cc(OC)c1OC, C=C(C)Cn1c(SCC(=O)NCc2ccco2)nc2sc3c(c2c1=O)CCC3, COCCn1c(=O)c(CCc2ccccc2)nc2cncnc21, CCCSc1nc2c(c(=O)n(C)c(=O)n2C)n1Cc1ccc(C)cc1, NC(=O)c1ccccc1NC(=O)c1ccccc1F, CCC[C@@H]1C[C@@]1(CCC)[C@@H](NC(=O)c1ccccc1)c1ccc(C(=O)OC)cc1, CC1C(c2ccccc2)=[N+]([O-])C2(CCCC2)N1O (stereo not given), CCNc1ncc2ncc(=O)n(Cc3cccc(OC)c3)c2n1, CCCCC(CC)CN (stereo not given), CCCC(Cl)CCCC(Cl)CCC(Cl)CCC(Cl)CCC(Cl)CCCC(Cl)CCC (stereo not given), O=C(CN1CCOCC1)Nc1c(-c2ccccc2)c2cc(Br)ccc2[nH]c1=O, CC(Cc1ccccc1)C(=O)N(C)Cc1ccccc1 (stereo not given), COC(=O)c1ccc(S(=O)(=O)c2ccc(C(=O)OC)s2)s1, COC(=O)[C@@]1(C)C=C[C@@H](Cc2ccccc2)N1C(C)=O, O=C(CCSc1ccccc1)NCCSc1ccccn1, COc1cccc(Nc2ncc3ncc(=O)n(C4CC4)c3n2)c1, CCOc1ccccc1Nc1nnc(SCC(=O)Nc2cc(C)on2)s1, COC(=O)Cn1cc(C(=O)c2cccs2)c2ccccc21, C1CCC2OC2C1 (stereo not given), CCOC(=O)N1CCN(C(=O)C2CCN(c3ncnc4c3sc3cccc(F)c34)CC2)CC1, CC(C)CCNc1nc(N2CCCC2)c2c(c1C#N)CCN(C)C2, CCOC(=O)C1CCN(C(=O)c2oc3ccc(S(=O)(=O)N4CCCCCC4)cc3c2C)CC1, O=C(CN1CCN(C2CCCCC2)CC1)Nc1ccccc1N1CCCCC1, CC/C(=N\O)C(C)(C)/[N+]([O-])=C/c1ccc(Br)cc1, CC(=O)Nc1ccc(S(=O)(=O)N2CCSCC2)cc1, O=C(O)c1nccnc1C(=O)Nc1ccc(Br)cn1, Cn1c(=O)c2c(nc(SCC(=O)Nc3ccccc3N3CCCCC3)n2C)n(C)c1=O, COCCOC(=O)C1=C(C)NC(=O)CC1c1cc2c(cc1Br)OCO2 (stereo not given), CSc1ncccc1C(=O)OCC(=O)N1CCOCC1, O=C(O)CN(Cc1ccco1)S(=O)(=O)c1ccccc1, COc1ccccc1-c1nnc(SCC(=O)Nc2cc(C)on2)o1, CCOC(=O)c1c(-n2cnnn2)sc(C)c1C, C/C=C1\C(=O)C[C@@H]2[C@@H]3CCC4=CC(=O)CC[C@@]4(C)[C@H]3CC[C@@]12C, Cn1c(=O)c2c(nc(CN3CCOCC3)n2Cc2ccccc2)n(C)c1=O, CC(=O)N1CC2(C)CN(C(C)=O)CC(C)(C1)C2=O, O=C(Nc1cccc(Cl)c1)OCc1ccccn1, COc1cc2c(cc1OC)C(c1ccc(C)o1)CC(=O)N2 (stereo not given)
